{"source": "PubChem BioAssay (Tox21)", "note": "Results filed as inconclusive are left out. A number with no mark means an inactive call. Calls of active or inactive are those of the source. Unless noted, the call rests on the fitted dose curve; in most records, active means well fitted cell-killing curve with a large enough effect in the repeat runs; inconclusive means weak or mixed curves; inactive means flat fitted curve, though single readings scatter. On the % scale 0 is the no-effect control and ±100 the full control effect."}
{"test": "qHTS assay to identify small molecule agonists of the progesterone receptor (PR) signaling pathway - cell viability counter screen (AID 1346799; calls by dose curve; further: nearly all actives have a fitted effect of over 45% in size; further: potency means the concentration at half of the fitted maximal effect)", "settings": "PR-UAS-bla HEK293T viability, CellTiter-Glo luminescence, 16 h; series mostly up to 92.4 µM; activity change, negative = cytotoxicity: at the top concentration", "outline": "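HEK293T PR-UAS-bla, 3,000 cells/well, 2% charcoal-stripped FBS; 6 h settle, compound 16 h at 37C/5% CO2; LiveBLAzer 2 h RT, then CellTiter-Glo 30 min RT, luminescence read.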"}
{"smiles": "C(=C\\c1ccccc1)/c1ccccc1", "activity change, negative = cytotoxicity": "18.1%"}
{"smiles": "CC(CCC(=O)O)C(=O)O", "note": "(stereo not given)", "activity change, negative = cytotoxicity": "0.418%"}
{"smiles": "O=C(CCCN1CC=C(n2c(=O)[nH]c3ccccc32)CC1)c1ccc(F)cc1", "activity change, negative = cytotoxicity": "16% [at 42.5 µM]"}
{"smiles": "CCCCC(CC)CN", "note": "(stereo not given)", "activity change, negative = cytotoxicity": "-16.3%"}
{"smiles": "CCCCCCCCN", "activity change, negative = cytotoxicity": "-8.26%"}
{"smiles": "CC(O)c1ccccc1", "note": "(stereo not given)", "activity change, negative = cytotoxicity": "18%"}
{"smiles": "O=C(Cn1ccnc1[N+](=O)[O-])NCCO", "activity change, negative = cytotoxicity": "4.7% [at 42.5 µM]"}
{"smiles": "Cc1ccccc1S", "activity change, negative = cytotoxicity": "1.37% [at 42.5 µM]"}
{"smiles": "O=C1c2ccccc2C(=O)C1c1nc2ccccc2c(Br)c1O", "activity change, negative = cytotoxicity": "-1.07%"}
{"smiles": "COC(=O)CS", "activity change, negative = cytotoxicity": "0.335%"}
{"smiles": "CCC1NC(=O)c2cc(S(N)(=O)=O)c(Cl)cc2N1", "note": "(stereo not given)", "activity change, negative = cytotoxicity": "3.46% [at 42.5 µM]"}
{"smiles": "CCCCCCCCCCC(=O)O", "activity change, negative = cytotoxicity": "-8.02%"}
{"smiles": "C1COC1", "activity change, negative = cytotoxicity": "-1.14%"}
{"smiles": "C=C/C(C)=C/C/C=C(\\C)CCC=C(C)C", "activity change, negative = cytotoxicity": "-20.6%"}
{"smiles": "O=C(O)C[C@H](NC(=O)OCc1ccccc1)C(=O)O", "activity change, negative = cytotoxicity": "-2.22%"}
{"smiles": "CC(=O)Oc1ccc([N+](=O)[O-])cc1CCl", "activity change, negative = cytotoxicity": "-4.47%"}
{"smiles": "CCCCCC#CC(=O)OC", "activity change, negative = cytotoxicity": "-3.24%"}
{"smiles": "CC(C)C(O)(c1ccc(OC(F)(F)F)cc1)c1cncnc1", "note": "(stereo not given)", "activity change, negative = cytotoxicity": "33.9%"}
{"smiles": "O=c1[nH]ncc2ccccc12", "activity change, negative = cytotoxicity": "6.39%"}
{"smiles": "C=Cc1ccc(S(=O)(=O)O)cc1", "activity change, negative = cytotoxicity": "-19.2%"}
{"smiles": "Cc1cc(C)c(N)cc1C", "activity change, negative = cytotoxicity": "-17.7%"}
{"smiles": "CC(C)=CCC1C(=O)N(c2ccccc2)N(c2ccccc2)C1=O", "activity change, negative = cytotoxicity": "2.62% [at 42.5 µM]"}
{"smiles": "CCOC(=O)OC(C)OC(=O)[C@@H]1N2C(=O)[C@@H](NC(=O)[C@H](N)c3ccccc3)[C@H]2SC1(C)C", "note": "(stereo not given in full)", "activity change, negative = cytotoxicity": "3.72% [at 42.5 µM]"}
{"smiles": "OCCOCC#CCOCCO", "activity change, negative = cytotoxicity": "-2.2%"}
{"smiles": "C=C(C)C(=O)OCCCCCCCCCCCCC", "activity change, negative = cytotoxicity": "-3.78%"}
{"smiles": "Cc1cc(C)cc(N)c1", "activity change, negative = cytotoxicity": "-2.34%"}
{"smiles": "C[C@@H]1CN(CCCn2c3ccccc3c3ccccc32)C[C@H](C)N1", "Potency": "11.9 µM (active)"}
{"smiles": "CCOC(=O)/C=C/C(=O)OCC", "activity change, negative = cytotoxicity": "5.68%"}
{"smiles": "O=C(O)c1ccc(OCCCOc2ccc(C(=O)O)cc2)cc1", "activity change, negative = cytotoxicity": "2.22% [at 42.5 µM]"}
{"test": "qHTS assay to identify small molecule antagonists of the TGF-beta/Smad signaling pathway - cell viability counter screen (AID 1346824); further: nearly all actives have a fitted effect of over 50% in size", "settings": "SBE-bla HEK293T viability, CellTiter-Glo luminescence; series mostly up to 76.8 µM; viability change, negative = cytotoxic: at the top concentration", "outline": "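SBE-bla HEK 293T cells were plated overnight at 37 C, then given compounds in DMSO plus TGF-beta1 (added as 0.25 ng/mL solution) for 5 hr. After the bla read, CellTiter-Glo was added to the same wells and luminescence read after 30 min at room temperature.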"}
{"smiles": "C(=C\\c1ccccc1)/c1ccccc1", "viability change, negative = cytotoxic": "-10.8%"}
{"smiles": "CC(CCC(=O)O)C(=O)O", "note": "(stereo not given)", "viability change, negative = cytotoxic": "-2.21%"}
{"smiles": "O=C(CCCN1CC=C(n2c(=O)[nH]c3ccccc32)CC1)c1ccc(F)cc1", "viability change, negative = cytotoxic": "0.636% [at 35.3 µM]"}
{"smiles": "CCOC(C)=O", "viability change, negative = cytotoxic": "12.4%"}
{"smiles": "O=C(Nc1cccc2c(=O)cc(-c3nn[nH]n3)oc12)c1ccc(OCCCCc2ccccc2)cc1", "viability change, negative = cytotoxic": "-4.72% [at 35.3 µM]"}
{"smiles": "CCCCCCCCN", "viability change, negative = cytotoxic": "-7.73%"}
{"smiles": "CC(O)c1ccccc1", "note": "(stereo not given)", "viability change, negative = cytotoxic": "-6.43%"}
{"smiles": "O=C(Cn1ccnc1[N+](=O)[O-])NCCO", "viability change, negative = cytotoxic": "5.83% [at 35.3 µM]"}
{"smiles": "Cc1ccccc1S", "viability change, negative = cytotoxic": "-0.2% [at 35.3 µM]"}
{"smiles": "O=C1c2ccccc2C(=O)C1c1nc2ccccc2c(Br)c1O", "viability change, negative = cytotoxic": "-12.1%"}
{"smiles": "COC(=O)CS", "viability change, negative = cytotoxic": "5.95%"}
{"smiles": "CCC1NC(=O)c2cc(S(N)(=O)=O)c(Cl)cc2N1", "note": "(stereo not given)", "viability change, negative = cytotoxic": "-15.2% [at 35.3 µM]"}
{"smiles": "C1COC1", "viability change, negative = cytotoxic": "-11%"}
{"smiles": "COc1ccccc1N1CCN(CCCCNC(=O)c2ccc(-c3ccc(C(C)=O)cc3)cc2)CC1", "viability change, negative = cytotoxic": "2.8% [at 35.3 µM]"}
{"smiles": "C=C/C(C)=C/C/C=C(\\C)CCC=C(C)C", "viability change, negative = cytotoxic": "6.49%"}
{"smiles": "CC(=O)Oc1ccc([N+](=O)[O-])cc1CCl", "viability change, negative = cytotoxic": "6.32%"}
{"smiles": "CCCCCC#CC(=O)OC", "viability change, negative = cytotoxic": "4.53%"}
{"smiles": "CC(C)C(O)(c1ccc(OC(F)(F)F)cc1)c1cncnc1", "note": "(stereo not given)", "viability change, negative = cytotoxic": "-1.78%"}
{"smiles": "O=c1[nH]ncc2ccccc12", "viability change, negative = cytotoxic": "2.49%"}
{"smiles": "C=Cc1ccc(S(=O)(=O)O)cc1", "viability change, negative = cytotoxic": "-10.7%"}
{"smiles": "Cc1cc(C)c(N)cc1C", "viability change, negative = cytotoxic": "0.538%"}
{"smiles": "CC(C)=CCC1C(=O)N(c2ccccc2)N(c2ccccc2)C1=O", "viability change, negative = cytotoxic": "-0.454% [at 35.3 µM]"}
{"smiles": "CCOC(=O)OC(C)OC(=O)[C@@H]1N2C(=O)[C@@H](NC(=O)[C@H](N)c3ccccc3)[C@H]2SC1(C)C", "note": "(stereo not given in full)", "viability change, negative = cytotoxic": "-10.4% [at 35.3 µM]"}
{"smiles": "OCCOCC#CCOCCO", "viability change, negative = cytotoxic": "-1.99%"}
{"smiles": "c1csc(SSc2cccs2)c1", "viability change, negative = cytotoxic": "-2.25%"}
{"smiles": "C=C(C)C(=O)OCCCCCCCCCCCCC", "viability change, negative = cytotoxic": "-11.5%"}
{"smiles": "Cc1cc(C)cc(N)c1", "viability change, negative = cytotoxic": "1.57%"}
{"smiles": "C[C@@H]1CN(CCCn2c3ccccc3c3ccccc32)C[C@H](C)N1", "viability change, negative = cytotoxic": "-13.3% [at 35.3 µM]"}
{"smiles": "NC(=O)c1ccncc1", "viability change, negative = cytotoxic": "-0.0906%"}
{"smiles": "CCOC(=O)/C=C/C(=O)OCC", "viability change, negative = cytotoxic": "-14.5%"}
{"smiles": "CC(=O)N/N=C/c1ccc([N+](=O)[O-])o1", "viability change, negative = cytotoxic": "-1.8% [at 35.3 µM]"}
